Laboratory results taken from the supplement of paper PMC10849652.
The full data set covers some 8,800 targets. This sample favours those with a hit. About 0.5% of all pairs of compound and target were hits.

Tests used:
Assay in all cases: log2 fold change, soluble protein after heating vs DMSO (PISA); higher = thermal stabilisation; K562 lysate, 10 uM; active = over 0.2 and 3.5 SD of the protein, either way, in both replicates (recomputed)
vemurafenib = compound: CCCS(=O)(=O)Nc1ccc(F)c(C(=O)c2c[nH]c3ncc(-c4ccc(Cl)cc4)cc23)c1F [vemurafenib]
Summary of the method: (§1)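 K562 pellets were dounce-homogenised in PBS pH 7.4 with 1 mM MgCl2, and the crude extract at 1 mg/mL protein was treated with 10 μM compound for 30 min. Aliquots were heated for 3 min across 48°C-58°C, pooled, and brought to 0.5% NP-40 at 4°C; soluble protein was the supernatant after 21,000xg for 90 min. Soluble protein was quantified by TMTpro 16plex LC-MS/MS with channel sums equalised, and reported as log2 fold change in thermal stability against DMSO controls, with values from duplicates.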

[1] = compound: CCCS(=O)(=O)Nc1ccc(F)c(C(=O)c2c[nH]c3ncc(Cl)cc23)c1F
Summary of the method: as §1

barasertib = compound: CCN(CCCOc1ccc2c(Nc3cc(CC(=O)Nc4cccc(F)c4)[nH]n3)ncnc2c1)CCOP(=O)(O)O [barasertib]
Summary of the method: as §1

[2] = compound: CC[C@@H]1C(=O)N(C)c2cnc(Nc3ccc(C(=O)NC4CCN(C)CC4)cc3OC)nc2N1C1CCCC1
Summary of the method: as §1

volasertib = compound: CC[C@@H]1C(=O)N(C)c2cnc(Nc3ccc(C(=O)N[C@H]4CC[C@H](N5CCN(CC6CC6)CC5)CC4)cc3OC)nc2N1C(C)C [volasertib]
Summary of the method: as §1

[3] = compound: CCn1c(C(=O)N(C2CC2)C2CC2)cc2c3c(ncn3C)c(Nc3cc(C)n(C)n3)nc21
Summary of the method: as §1

[4] = compound: CCn1cc(-c2ccnc3[nH]c(-c4cccc(CN(C)C)c4)cc23)c(-c2ccc(NC(=O)N(C)C)cc2)n1
Summary of the method: as §1

[5] = compound: CN1CCC(CNc2ccc3ncc(-c4cccc(OC(F)(F)F)c4)n3n2)CC1
Summary of the method: as §1

saracatinib = compound: CN1CCN(CCOc2cc(OC3CCOCC3)c3c(Nc4c(Cl)ccc5c4OCO5)ncnc3c2)CC1 [saracatinib]
Summary of the method: as §1

sotrastaurin = compound: CN1CCN(c2nc(C3=C(c4c[nH]c5ccccc45)C(=O)NC3=O)c3ccccc3n2)CC1 [sotrastaurin]
Summary of the method: as §1

Measured: log2 fold change

TMPO (UniProt P42167)
inactive: vemurafenib 0.063 | [1] 0.008 | barasertib 0.003 | [2] -0.01 | volasertib 0.013 | [3] 0.022 | [4] 0.033 | [5] -0.033 | saracatinib 0.014 | sotrastaurin -0.014

UBAP2 (UniProt Q5T6F2)
inactive: vemurafenib 0.009 | [1] 0.016 | barasertib -0.007 | [2] 0.071 | volasertib -0.002 | [3] 0.004 | [4] -0.172 | [5] 0.106 | saracatinib 0.028 | sotrastaurin 0.02

TUBGCP4 (UniProt Q9UGJ1)
inactive: vemurafenib 0.088 | [1] 0.028 | barasertib 0.116 | [2] 0.039 | volasertib -0.027 | [3] 0.026 | [4] 0.013 | [5] -0.077 | saracatinib 0.025 | sotrastaurin 0.109

TBL2 (UniProt Q9Y4P3)
inactive: vemurafenib -0.016 | [1] -0.013 | barasertib -0.015 | [2] -0.029 | volasertib -0.034 | [3] -0.045 | [4] -0.029 | [5] 0.022 | saracatinib 0.027 | sotrastaurin 0.001

TRIM56 (UniProt Q9BRZ2)
UniProt Q9BRZ2, sequence (Q9BRZ2 whole entry, looked up): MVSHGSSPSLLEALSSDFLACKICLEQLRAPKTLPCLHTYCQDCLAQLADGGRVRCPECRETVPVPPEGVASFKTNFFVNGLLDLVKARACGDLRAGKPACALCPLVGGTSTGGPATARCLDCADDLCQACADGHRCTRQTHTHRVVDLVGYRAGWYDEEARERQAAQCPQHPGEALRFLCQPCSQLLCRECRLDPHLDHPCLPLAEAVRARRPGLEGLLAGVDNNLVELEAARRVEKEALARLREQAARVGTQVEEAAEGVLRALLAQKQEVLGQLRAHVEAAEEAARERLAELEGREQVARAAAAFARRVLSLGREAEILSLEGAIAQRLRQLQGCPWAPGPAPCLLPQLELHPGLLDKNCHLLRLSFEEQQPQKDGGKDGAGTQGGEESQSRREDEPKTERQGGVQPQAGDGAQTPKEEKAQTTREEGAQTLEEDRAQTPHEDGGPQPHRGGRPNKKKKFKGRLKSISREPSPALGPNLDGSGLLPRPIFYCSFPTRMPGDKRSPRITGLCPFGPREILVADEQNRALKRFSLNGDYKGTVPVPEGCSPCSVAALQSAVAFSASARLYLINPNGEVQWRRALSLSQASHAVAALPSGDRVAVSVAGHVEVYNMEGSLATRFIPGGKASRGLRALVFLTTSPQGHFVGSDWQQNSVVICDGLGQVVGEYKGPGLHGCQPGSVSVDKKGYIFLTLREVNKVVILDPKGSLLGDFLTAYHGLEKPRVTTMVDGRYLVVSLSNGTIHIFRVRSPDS
inactive: vemurafenib 0.026 | [1] 0.026 | barasertib -0.039 | [2] 0.006 | volasertib -0.029 | [3] -0.04 | [4] 0.227 | [5] -0.102 | saracatinib 0.031 | sotrastaurin -0.019

TTC12 isoform 2 (UniProt Q9H892)
inactive: vemurafenib 0.025 | [1] 0.061 | barasertib 0.053 | [2] -0.049 | volasertib 0.063 | [3] -0.121 | [4] -0.208 | [5] 0.079 | saracatinib 0.038 | sotrastaurin -0.055

TMEM70 (UniProt Q9BUB7)
UniProt Q9BUB7, sequence (Q9BUB7 whole entry, looked up): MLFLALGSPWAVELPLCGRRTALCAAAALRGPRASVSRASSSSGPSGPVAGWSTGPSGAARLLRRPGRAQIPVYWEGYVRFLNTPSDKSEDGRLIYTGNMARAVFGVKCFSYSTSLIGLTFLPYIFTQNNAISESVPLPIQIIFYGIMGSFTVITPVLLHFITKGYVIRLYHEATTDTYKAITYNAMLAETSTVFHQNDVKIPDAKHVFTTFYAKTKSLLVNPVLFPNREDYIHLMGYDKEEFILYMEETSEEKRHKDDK
active: [4] -0.378
inactive: vemurafenib -0.016 | [1] 0.029 | barasertib 0.063 | [2] -0.072 | volasertib -0.004 | [3] -0.027 | [5] 0.027 | saracatinib 0.023 | sotrastaurin 0.122

TRNAU1AP (UniProt Q9NX07)
inactive: [1] 0.007 | barasertib 0.059 | [2] 0.062 | volasertib -0.041 | [3] 0.04 | [4] -0.264 | [5] 0.031 | saracatinib 0.027 | sotrastaurin -0.027
active: vemurafenib -0.335

TUBAL3 (UniProt A6NHL2)
inactive: vemurafenib 0.084 | [1] -0.024 | barasertib -0.011 | [2] -0.122 | volasertib 0.041 | [3] -0.196 | [4] -0.413 | [5] 0.284 | saracatinib 0.001

TPM1 (UniProt H7BYY1)
active: [5] -0.205
inactive: vemurafenib -0.001 | [1] -0.024 | barasertib -0.031 | [2] 0.052 | volasertib 0.043 | [3] -0.003 | [4] 0.092 | saracatinib 0.009 | sotrastaurin 0.015

TTK (UniProt P33981)
inactive: vemurafenib -0.009 | [1] 0.02 | barasertib 0.06 | [2] 0.089 | volasertib -0.026 | [3] -0.048 | [4] -0.018 | [5] 0.01 | saracatinib -0.037 | sotrastaurin 0.072

TBL3 (UniProt Q12788)
UniProt Q12788, sequence (Q12788 whole entry, looked up): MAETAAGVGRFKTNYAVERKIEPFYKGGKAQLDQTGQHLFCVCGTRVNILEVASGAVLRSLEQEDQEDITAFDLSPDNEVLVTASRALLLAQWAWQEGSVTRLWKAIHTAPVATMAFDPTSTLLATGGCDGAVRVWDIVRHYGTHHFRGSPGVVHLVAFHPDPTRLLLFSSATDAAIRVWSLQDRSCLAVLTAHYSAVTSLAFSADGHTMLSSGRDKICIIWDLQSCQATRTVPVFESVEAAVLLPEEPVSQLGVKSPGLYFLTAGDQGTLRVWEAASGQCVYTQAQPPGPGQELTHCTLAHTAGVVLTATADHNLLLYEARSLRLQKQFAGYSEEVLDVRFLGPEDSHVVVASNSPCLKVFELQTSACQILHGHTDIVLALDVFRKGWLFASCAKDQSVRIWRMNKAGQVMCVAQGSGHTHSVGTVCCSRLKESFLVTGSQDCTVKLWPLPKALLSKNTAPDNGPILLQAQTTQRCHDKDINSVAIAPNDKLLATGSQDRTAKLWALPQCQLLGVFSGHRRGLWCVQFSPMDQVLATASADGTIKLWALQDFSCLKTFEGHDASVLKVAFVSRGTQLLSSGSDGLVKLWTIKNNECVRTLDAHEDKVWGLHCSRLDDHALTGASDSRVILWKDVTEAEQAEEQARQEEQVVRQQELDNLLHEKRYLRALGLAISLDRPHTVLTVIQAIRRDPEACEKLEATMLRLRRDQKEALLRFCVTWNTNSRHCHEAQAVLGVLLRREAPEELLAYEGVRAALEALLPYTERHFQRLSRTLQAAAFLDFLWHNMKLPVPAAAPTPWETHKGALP
inactive: vemurafenib 0.02 | [1] 0.003 | barasertib 0.042 | [2] -0.018 | volasertib -0.006 | [3] 0.004 | [4] -0.005 | [5] -0.012 | saracatinib 0.026 | sotrastaurin 0.009

TRADD (UniProt Q15628)
active: vemurafenib -0.611
inactive: [1] 0.052 | barasertib -0.002 | [2] 0.07 | volasertib -0.023 | [3] 0.065 | [4] 0.014 | [5] 0.001 | saracatinib 0.011 | sotrastaurin -0.023

TUT4 (UniProt Q5TAX3)
inactive: vemurafenib 0.091 | [1] -0.007 | barasertib 0.024 | [2] -0.021 | volasertib -0.06 | [3] 0.031 | [4] -0.085 | [5] 0.083 | saracatinib -0.01 | sotrastaurin 0.035

TJP1 isoform 2 (UniProt Q07157)
inactive: vemurafenib 0.023 | [1] 0 | barasertib -0.003 | [2] 0.064 | volasertib -0.01 | [3] -0.045 | [4] -0.046 | [5] 0.057 | saracatinib 0.014 | sotrastaurin 0.014

TGOLN2 isoform 7 (UniProt O43493)
inactive: vemurafenib 0.02 | [1] 0.023 | barasertib -0.023 | [2] 0.05 | volasertib 0.035 | [3] -0.094 | [4] -0.012 | [5] 0.036 | saracatinib -0.033 | sotrastaurin 0.06

TMOD1 (UniProt P28289)
inactive: vemurafenib -0.015 | [1] -0.02 | barasertib 0.027 | [2] -0.027 | volasertib -0.031 | [3] -0.024 | [4] 0.041 | [5] -0.031 | saracatinib -0.001 | sotrastaurin -0.017

TRIM65 (UniProt Q6PJ69)
UniProt Q6PJ69, sequence (Q6PJ69 whole entry, looked up): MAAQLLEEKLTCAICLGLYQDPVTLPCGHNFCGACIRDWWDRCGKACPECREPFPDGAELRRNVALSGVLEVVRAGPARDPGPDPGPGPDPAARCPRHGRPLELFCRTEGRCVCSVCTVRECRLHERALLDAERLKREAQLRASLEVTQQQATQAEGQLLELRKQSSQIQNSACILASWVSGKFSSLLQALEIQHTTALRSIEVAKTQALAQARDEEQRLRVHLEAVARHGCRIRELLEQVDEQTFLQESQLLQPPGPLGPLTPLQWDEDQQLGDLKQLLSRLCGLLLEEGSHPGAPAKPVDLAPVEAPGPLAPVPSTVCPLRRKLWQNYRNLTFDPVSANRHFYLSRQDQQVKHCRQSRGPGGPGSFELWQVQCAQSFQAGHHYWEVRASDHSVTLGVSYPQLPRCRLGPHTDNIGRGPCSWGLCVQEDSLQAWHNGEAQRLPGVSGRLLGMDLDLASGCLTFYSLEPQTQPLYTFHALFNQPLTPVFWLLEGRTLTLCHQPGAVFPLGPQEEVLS
inactive: vemurafenib 0.025 | [1] 0.085 | barasertib 0.013 | [2] 0.026 | volasertib -0.076 | [3] 0 | [4] -0.056 | [5] 0.008 | saracatinib -0.022 | sotrastaurin 0.022

TPD52L2 isoform 7 (UniProt O43399)
inactive: vemurafenib -0.02 | [1] -0.033 | barasertib 0.045 | [2] 0.048 | volasertib 0.017 | [3] 0.011 | [4] -0.14 | [5] 0.207 | saracatinib 0.003 | sotrastaurin 0.034

TRIM33 isoform 2 (UniProt Q9UPN9)
inactive: vemurafenib -0.018 | [1] -0.003 | barasertib 0.009 | [2] -0.008 | volasertib -0.039 | [3] 0.023 | [4] -0.132 | [5] 0.05 | saracatinib 0.027 | sotrastaurin 0.043

TRMT10A (UniProt Q8TBZ6)
UniProt Q8TBZ6, sequence (Q8TBZ6 whole entry, looked up): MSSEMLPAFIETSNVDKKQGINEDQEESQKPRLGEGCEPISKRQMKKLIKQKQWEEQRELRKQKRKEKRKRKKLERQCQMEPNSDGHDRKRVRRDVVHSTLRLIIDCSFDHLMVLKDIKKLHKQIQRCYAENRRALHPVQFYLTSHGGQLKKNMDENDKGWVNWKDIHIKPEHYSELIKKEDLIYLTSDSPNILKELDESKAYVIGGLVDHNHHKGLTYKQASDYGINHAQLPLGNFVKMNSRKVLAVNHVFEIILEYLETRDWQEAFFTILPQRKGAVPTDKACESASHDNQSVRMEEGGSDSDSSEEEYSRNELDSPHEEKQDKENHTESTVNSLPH
inactive: vemurafenib 0.005 | [1] -0.025 | barasertib -0.08 | [2] 0.118 | volasertib -0.014 | [3] -0.005 | [4] -0.027 | [5] 0.029 | saracatinib -0.014 | sotrastaurin 0.006

TMPO (UniProt P42166)
inactive: vemurafenib 0.027 | [1] -0.004 | barasertib 0.04 | [2] -0.041 | volasertib -0.025 | [3] 0.033 | [4] 0.026 | [5] 0.003 | saracatinib -0.017 | sotrastaurin -0.161

UBR3 isoform 4 (UniProt Q6ZT12)
inactive: vemurafenib 0.035 | [1] -0.001 | barasertib 0.026 | [2] -0.033 | volasertib -0.091 | [3] -0.011 | [4] -0.015 | [5] -0.044 | saracatinib 0.044 | sotrastaurin 0.009

TECR (UniProt Q9NZ01)
inactive: vemurafenib -0.003 | [1] 0.054 | barasertib 0.082 | [2] -0.02 | volasertib 0.001 | [3] 0.032 | [4] 0.014 | [5] -0.247 | saracatinib 0.045 | sotrastaurin -0.034

TRIP12 isoform 2 (UniProt Q14669)
UniProt Q14669, sequence (Q14669 whole entry, looked up): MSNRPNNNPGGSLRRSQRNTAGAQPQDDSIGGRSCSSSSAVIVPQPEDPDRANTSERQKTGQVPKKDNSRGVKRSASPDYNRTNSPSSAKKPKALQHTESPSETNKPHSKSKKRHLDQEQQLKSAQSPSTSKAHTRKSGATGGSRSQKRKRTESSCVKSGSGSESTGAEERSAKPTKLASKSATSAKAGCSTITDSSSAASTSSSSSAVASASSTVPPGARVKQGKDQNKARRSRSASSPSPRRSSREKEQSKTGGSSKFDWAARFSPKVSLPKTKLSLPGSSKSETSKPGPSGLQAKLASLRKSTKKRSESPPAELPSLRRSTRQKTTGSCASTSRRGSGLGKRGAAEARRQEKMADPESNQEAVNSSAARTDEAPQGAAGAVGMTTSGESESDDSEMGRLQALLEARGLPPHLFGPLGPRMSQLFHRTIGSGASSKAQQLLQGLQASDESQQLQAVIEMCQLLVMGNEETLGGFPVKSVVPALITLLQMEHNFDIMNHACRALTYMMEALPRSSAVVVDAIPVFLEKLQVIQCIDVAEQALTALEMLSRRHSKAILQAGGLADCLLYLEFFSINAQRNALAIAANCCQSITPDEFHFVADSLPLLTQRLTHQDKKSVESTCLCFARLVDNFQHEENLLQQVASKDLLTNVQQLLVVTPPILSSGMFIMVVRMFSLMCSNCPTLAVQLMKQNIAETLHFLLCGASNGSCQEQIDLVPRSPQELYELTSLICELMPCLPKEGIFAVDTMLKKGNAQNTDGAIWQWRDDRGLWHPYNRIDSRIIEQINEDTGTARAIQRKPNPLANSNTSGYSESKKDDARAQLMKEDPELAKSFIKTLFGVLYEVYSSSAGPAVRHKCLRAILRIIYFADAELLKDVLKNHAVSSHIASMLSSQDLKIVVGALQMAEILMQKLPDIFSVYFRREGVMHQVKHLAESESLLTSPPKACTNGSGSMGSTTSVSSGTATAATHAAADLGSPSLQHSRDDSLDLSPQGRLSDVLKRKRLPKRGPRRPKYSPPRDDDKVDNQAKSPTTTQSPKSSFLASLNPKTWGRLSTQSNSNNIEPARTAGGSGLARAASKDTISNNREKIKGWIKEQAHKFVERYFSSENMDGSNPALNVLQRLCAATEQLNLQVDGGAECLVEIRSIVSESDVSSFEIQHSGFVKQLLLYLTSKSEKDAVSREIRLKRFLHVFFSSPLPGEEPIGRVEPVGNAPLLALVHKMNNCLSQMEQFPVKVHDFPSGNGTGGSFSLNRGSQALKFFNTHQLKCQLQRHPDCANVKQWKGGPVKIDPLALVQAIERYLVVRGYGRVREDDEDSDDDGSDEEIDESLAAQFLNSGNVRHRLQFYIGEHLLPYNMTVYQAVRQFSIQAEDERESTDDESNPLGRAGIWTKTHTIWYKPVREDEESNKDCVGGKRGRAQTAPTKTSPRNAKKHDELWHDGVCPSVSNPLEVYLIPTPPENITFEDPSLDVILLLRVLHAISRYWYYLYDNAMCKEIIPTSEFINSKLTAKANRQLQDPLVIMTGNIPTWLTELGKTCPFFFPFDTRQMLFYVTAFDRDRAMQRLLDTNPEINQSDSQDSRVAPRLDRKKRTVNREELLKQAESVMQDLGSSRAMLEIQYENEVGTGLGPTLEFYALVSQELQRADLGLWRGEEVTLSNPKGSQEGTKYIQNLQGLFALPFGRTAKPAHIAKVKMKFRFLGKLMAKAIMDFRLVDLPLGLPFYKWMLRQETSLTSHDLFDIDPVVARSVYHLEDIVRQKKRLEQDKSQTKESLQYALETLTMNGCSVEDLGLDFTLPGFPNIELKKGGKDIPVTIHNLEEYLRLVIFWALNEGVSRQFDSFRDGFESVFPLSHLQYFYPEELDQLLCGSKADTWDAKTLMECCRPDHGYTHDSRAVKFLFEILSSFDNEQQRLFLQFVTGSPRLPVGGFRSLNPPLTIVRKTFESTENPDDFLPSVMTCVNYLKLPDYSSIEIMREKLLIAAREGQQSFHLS
inactive: vemurafenib 0.014 | [1] 0.068 | barasertib 0.038 | [2] -0.001 | volasertib -0.028 | [3] 0.091 | [4] -0.031 | [5] 0.036 | saracatinib -0.007 | sotrastaurin 0.013

TUBB2A (UniProt Q13885)
inactive: vemurafenib -0.001 | [1] 0.016 | barasertib -0.013 | [2] -0.007 | volasertib -0.049 | [3] 0.003 | [4] -0.032 | [5] 0.002 | saracatinib 0.011 | sotrastaurin 0.017

TUBGCP3 (UniProt Q96CW5)
inactive: vemurafenib -0.013 | [1] 0.026 | barasertib -0.078 | [2] 0.001 | volasertib -0.039 | [3] 0.028 | [4] -0.016 | [5] 0.015 | saracatinib 0.002 | sotrastaurin 0.01

TIMELESS (UniProt Q9UNS1)
inactive: vemurafenib 0.035 | [1] 0.031 | barasertib 0.039 | [2] -0.058 | volasertib 0.043 | [3] 0.013 | [4] -0.094 | [5] -0.07 | saracatinib 0.035 | sotrastaurin 0

UBR4 (UniProt Q5T4S7)
inactive: vemurafenib -0.003 | [1] 0.016 | barasertib 0.02 | [2] -0.037 | volasertib -0.03 | [3] 0.019 | [4] -0.034 | [5] -0.031 | saracatinib 0.01 | sotrastaurin 0.007

TK1 (UniProt P04183)
UniProt P04183, sequence (P04183 whole entry, looked up): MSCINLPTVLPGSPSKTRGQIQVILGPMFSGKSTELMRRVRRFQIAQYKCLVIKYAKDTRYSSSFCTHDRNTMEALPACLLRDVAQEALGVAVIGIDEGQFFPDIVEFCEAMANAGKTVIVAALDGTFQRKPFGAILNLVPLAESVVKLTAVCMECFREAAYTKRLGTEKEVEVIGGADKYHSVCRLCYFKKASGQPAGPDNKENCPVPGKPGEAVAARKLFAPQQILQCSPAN
inactive: vemurafenib 0.022 | [1] 0.013 | barasertib -0.007 | [2] 0.009 | volasertib 0.031 | [3] -0.008 | [4] -0.124 | [5] 0.104 | saracatinib -0.002 | sotrastaurin 0.002
